Laboratory results published in PubChem BioAssay.
Calls of active or inactive are those of the source.

What was measured:
[1] = target: Albumin (Bos taurus) (UniProt P02769); assay: compounds binding labelled BSA control protein – biochemical, small-molecule microarray, Alexa647 label, 635/667 nm fluorescence, artefact control for SMM control protein annotation, profiling panel (AID 1118); conditions: BSA-A647 binding, fluorescence 635 nm, higher = more signal;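 further: score merges 667 nm emission intensity and signal-to-noise per printed compound spot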
Albumin (Bos taurus), sequence (P02769 whole entry, looked up): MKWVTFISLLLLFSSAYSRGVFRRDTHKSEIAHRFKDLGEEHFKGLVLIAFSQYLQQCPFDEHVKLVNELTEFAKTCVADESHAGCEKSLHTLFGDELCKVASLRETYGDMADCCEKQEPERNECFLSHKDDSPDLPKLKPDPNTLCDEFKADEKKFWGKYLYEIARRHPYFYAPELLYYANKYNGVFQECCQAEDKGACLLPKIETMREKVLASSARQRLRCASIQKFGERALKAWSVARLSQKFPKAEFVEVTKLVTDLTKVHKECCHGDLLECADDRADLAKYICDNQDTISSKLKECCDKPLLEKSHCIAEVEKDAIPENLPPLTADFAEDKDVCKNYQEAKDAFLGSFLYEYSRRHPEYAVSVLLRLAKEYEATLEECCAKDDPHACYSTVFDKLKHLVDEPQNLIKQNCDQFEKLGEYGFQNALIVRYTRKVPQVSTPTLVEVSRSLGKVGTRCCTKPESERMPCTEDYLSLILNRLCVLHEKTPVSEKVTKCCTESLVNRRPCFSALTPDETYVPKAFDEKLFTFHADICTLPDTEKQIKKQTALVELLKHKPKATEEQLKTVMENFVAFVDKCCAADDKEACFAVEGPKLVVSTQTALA

[2] = probe aXIP binding to arrayed compounds – biochemical, NeuroSMM set, 635/667 nm fluorescence, primary screen (AID 1119); conditions: small-molecule microarray, higher = more signal, called active from +8 up or from −8 down;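 further: probe is the protein aXip251-270 applied at 1 µg/mL to compound-printed slides; binding of probe to printed compounds measured as 667 nm fluorescence plus signal to noise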
[3] = probe aNOTCH3 binding on compound microarray – biochemical, small-molecule microarray, 635/667 nm fluorescence, primary screen (AID 1120); conditions: higher = more signal;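 further: probe is a biotin-tagged antibody raised against NOTCH3 rather than NOTCH3 protein; score merges spot fluorescence near 667 nm with spot signal to noise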
[4] = probe aNOTCH2 binding on compound microarray – biochemical, small-molecule microarray, 635/667 nm fluorescence, primary screen (AID 1121); conditions: higher = more signal;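 further: score merges feature fluorescence read at 667 nm with its signal to noise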
[5] = target: Carbonic anhydrase 2 (Homo sapiens) (UniProt P00918); assay: compounds binding carbonic anhydrase 2 – biochemical, small-molecule microarray, Alexa647-labelled CAII, profiling panel (AID 1122); conditions: CAII-A647 binding fluorescence, higher = more signal
[6] = COS7 lysate on small-molecule microarray, probe aHis, 635 nm (AID 1123); conditions: COS7 cell lysate, fluorescence, higher = more signal;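 further: z-score combines 667nm fluorescence intensity with signal-to-noise per printed compound spot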
[7] = probe aLAP1 signal on lysate-treated microarray – cell lysate, small-molecule microarray, COS7 lysate, primary screen (AID 1124); conditions: probe aLAP1, fluorescence, higher = more signal;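 further: lysate comes from COS7 cells expressing LAP1 and is applied at 0.3 µg/mL; score merges spot fluorescence near 667 nm with signal-to-noise over triplicate slides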
[8] = test system: Sam68 (KHDRBS1); assay: compounds binding KHDRBS1 protein – biochemical, small-molecule microarray, 635 nm fluorescence, primary screen (AID 1125); conditions: higher = more signal;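 further: score merges 667 nm channel intensity with signal to noise over triplicate slides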
[9] = test system: Chordin-like protein 2 (CHRDL2); assay: compounds binding chordin-like 2 – biochemical, small-molecule microarray, 635 nm fluorescence, primary screen (AID 1126); conditions: fluorescence 635 nm, higher = more signal;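 further: printed compound slides probed with Chrdl2 protein at 4 µg/mL for 1 h at 4 C; score merges 667 nm emission intensity with signal to noise over three replicate slides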
[10] = target: Concanavalin-A (Canavalia ensiformis) (UniProt P02866); assay: compounds binding concanavalin A lectin – biochemical, small-molecule microarray, Alexa647 label, 635 nm, artefact control for SMM control protein annotation, primary screen (AID 1127); conditions: ConA-A647 binding fluorescence, higher = more signal;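 further: z combines 667 nm emission intensity with signal-to-noise across three replicate slides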
Concanavalin-A (Canavalia ensiformis), sequence (P02866 whole entry, looked up): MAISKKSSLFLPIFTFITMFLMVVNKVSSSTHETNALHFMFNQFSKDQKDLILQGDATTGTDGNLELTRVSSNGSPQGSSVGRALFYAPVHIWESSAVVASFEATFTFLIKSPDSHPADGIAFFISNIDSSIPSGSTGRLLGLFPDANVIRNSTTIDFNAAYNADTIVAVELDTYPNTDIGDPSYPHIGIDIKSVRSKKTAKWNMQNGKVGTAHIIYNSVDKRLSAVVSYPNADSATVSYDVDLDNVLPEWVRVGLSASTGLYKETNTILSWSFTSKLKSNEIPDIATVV

[11] = compounds binding Alexa647 anti-His antibody – biochemical, small-molecule microarray, 635 nm fluorescence, artefact control for SMM control protein annotation, primary screen (AID 1128); conditions: higher = more signal;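 further: score merges feature fluorescence with signal-to-noise for each printed compound spot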
[12] = test system: Human papillomavirus type 1a E7 protein (residues 1-88); assay: HPV1a E7 small-molecule binders, primary screen, biochemical, small-molecule microarray, residues 1-88, 635 nm (AID 1129); conditions: small-molecule microarray binding, fluorescence 635 nm; higher = more signal
[13] = target: Focal adhesion kinase 1 (Homo sapiens) (UniProt Q05397); assay: PTK2 protein binding on printed compound slides – biochemical, small-molecule microarray, 635/667 nm fluorescence, BSA, DTT, primary screen (AID 1130); conditions: 635 nm fluorescence, higher = more signal;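 further: composite of spot emission at 667 nm and signal to noise over triplicate slides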
Focal adhesion kinase 1 (Homo sapiens), sequence (Q05397 whole entry, looked up): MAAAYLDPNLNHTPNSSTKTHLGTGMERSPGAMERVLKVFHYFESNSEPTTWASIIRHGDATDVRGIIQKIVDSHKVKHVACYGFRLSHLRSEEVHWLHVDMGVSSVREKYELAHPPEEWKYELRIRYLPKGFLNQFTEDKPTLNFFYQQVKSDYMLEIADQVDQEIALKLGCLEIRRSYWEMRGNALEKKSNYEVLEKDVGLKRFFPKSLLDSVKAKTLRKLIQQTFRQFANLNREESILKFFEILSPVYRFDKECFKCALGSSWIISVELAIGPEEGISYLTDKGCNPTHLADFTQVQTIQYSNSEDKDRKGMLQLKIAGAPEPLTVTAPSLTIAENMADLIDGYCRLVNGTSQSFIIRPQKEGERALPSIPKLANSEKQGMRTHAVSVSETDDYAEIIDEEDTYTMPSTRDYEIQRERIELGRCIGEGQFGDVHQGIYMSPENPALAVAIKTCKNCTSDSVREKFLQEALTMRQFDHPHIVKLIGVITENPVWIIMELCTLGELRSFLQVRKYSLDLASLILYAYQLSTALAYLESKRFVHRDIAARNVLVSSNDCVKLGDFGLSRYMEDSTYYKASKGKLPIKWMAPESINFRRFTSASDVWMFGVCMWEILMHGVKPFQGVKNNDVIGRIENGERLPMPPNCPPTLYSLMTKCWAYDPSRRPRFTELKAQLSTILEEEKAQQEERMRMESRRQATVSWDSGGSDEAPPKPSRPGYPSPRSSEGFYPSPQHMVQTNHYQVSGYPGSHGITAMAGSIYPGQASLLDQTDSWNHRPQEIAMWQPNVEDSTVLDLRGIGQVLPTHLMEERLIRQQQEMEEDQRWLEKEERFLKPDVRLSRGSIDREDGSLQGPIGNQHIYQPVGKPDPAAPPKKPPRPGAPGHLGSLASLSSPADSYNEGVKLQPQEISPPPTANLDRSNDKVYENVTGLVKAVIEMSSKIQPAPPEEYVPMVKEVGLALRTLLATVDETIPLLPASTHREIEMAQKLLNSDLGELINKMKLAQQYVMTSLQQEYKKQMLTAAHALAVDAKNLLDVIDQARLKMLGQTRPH

[14] = test system: Fibrinogen (Alexa647-labelled); assay: Alexa647-fibrinogen binding to printed small molecules – biochemical, small-molecule microarray, 635/667 nm fluorescence, artefact control for SMM control-protein annotation, profiling panel (AID 1131); conditions: fibrinogen-A647 binding fluorescence, higher = more signal;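 further: z-score merges 667 nm fluorescence with per-spot signal-to-noise over triplicate slides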
[15] = target: Follistatin (Homo sapiens) (UniProt P19883); assay: FST protein binding to printed compounds – biochemical, small-molecule microarray, 635/667 nm fluorescence, primary screen (AID 1132); conditions: 635 nm fluorescence, higher = more signal
Follistatin (Homo sapiens), sequence (P19883 whole entry, looked up): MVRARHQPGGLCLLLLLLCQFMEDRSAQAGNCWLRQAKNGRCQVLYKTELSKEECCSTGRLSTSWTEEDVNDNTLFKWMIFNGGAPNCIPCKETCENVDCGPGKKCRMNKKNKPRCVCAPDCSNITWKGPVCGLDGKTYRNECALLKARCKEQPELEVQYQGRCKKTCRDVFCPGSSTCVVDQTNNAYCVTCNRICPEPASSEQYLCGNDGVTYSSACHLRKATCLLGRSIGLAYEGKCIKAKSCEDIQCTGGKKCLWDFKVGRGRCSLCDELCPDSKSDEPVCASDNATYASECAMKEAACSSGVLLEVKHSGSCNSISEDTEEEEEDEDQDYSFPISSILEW

[16] = target: Fibroblast growth factor 2 (Homo sapiens) (UniProt P09038); assay: basic fibroblast growth factor binding to printed compounds – biochemical, small-molecule microarray, 635/667 nm fluorescence, primary screen (AID 1133); conditions: FGF2, fluorescence 635/667, higher = more signal
Fibroblast growth factor 2 (Homo sapiens), sequence (P09038 whole entry, looked up): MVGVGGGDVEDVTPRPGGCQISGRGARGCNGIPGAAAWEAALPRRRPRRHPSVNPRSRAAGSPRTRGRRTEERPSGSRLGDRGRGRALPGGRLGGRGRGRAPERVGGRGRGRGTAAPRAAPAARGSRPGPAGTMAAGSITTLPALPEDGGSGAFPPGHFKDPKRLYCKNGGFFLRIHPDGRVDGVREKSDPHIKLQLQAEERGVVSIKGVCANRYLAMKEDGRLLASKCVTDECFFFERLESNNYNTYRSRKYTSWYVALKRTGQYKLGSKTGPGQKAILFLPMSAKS

[17] = JC-1 mitochondrial potential readout, lung cancer cells – cell-based, A549, JC-1 fluorescence, basal, 24 h, 100 nL, profiling panel (AID 1138); conditions: higher = more signal;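 further: A549 lung adenocarcinoma cells under basal conditions with no added stimulus; test concentration not given here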
[18] = test system: Lefty1; assay: Lefty1 protein binding to printed compounds – biochemical, small-molecule microarray, 635/667 nm fluorescence, primary screen (AID 1139); conditions: fluorescence 635/667, higher = more signal
[19] = test system: wheat germ agglutinin (Triticum aestivum), Alexa647-labelled; assay: Alexa647-WGA lectin binding to printed small molecules – biochemical, small-molecule microarray, 635/667 nm fluorescence, artefact control for SMM control-protein annotation, profiling panel (AID 1140); conditions: WGA-A647 binding, 635 nm fluorescence, higher = more signal;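 further: score merges 667 nm feature emission with signal to noise over triplicate slides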
[20] = target: Luciferin 4-monooxygenase (Photinus pyralis) (UniProt P08659); assay: inhibition of purified Photinus pyralis luciferase – biochemical, luminescence, purified enzyme, 2006 set, primary screen (AID 1141); conditions: purified firefly luciferase, SteadyGlo luminescence, 30 min; higher = more signal, called active from +8 up or from −8 down;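 further: cell-free assay with purified firefly luciferase at 100 ng per well in PBS; test concentration not given here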
Luciferin 4-monooxygenase (Photinus pyralis), sequence (P08659 whole entry, looked up): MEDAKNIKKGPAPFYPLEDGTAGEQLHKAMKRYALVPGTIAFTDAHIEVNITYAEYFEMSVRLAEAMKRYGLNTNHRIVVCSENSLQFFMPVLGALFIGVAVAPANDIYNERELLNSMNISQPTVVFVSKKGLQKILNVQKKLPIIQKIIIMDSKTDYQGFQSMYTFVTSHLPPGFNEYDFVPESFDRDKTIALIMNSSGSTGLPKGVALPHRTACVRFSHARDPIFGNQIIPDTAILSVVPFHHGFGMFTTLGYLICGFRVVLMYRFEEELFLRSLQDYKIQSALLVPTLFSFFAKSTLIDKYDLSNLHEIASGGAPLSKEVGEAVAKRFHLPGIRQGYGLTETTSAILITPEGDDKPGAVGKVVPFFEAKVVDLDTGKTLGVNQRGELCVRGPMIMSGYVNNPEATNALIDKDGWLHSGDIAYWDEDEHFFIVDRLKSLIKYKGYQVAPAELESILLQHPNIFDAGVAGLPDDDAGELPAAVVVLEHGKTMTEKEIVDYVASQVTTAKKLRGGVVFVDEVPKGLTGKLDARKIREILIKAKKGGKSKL

Compound | composite z-score [1] | composite Z-score [2] | composite z-score [3] | composite z-score [4] | composite z-score [5] | composite z-score [6] | composite z-score [7] | composite z-score [8] | composite z-score [9] | composite z-score [10] | composite z-score [11] | composite z-score [12] | composite z-score [13] | composite z-score [14] | composite z-score [15] | composite z-score [16] | z-score [17] | composite z-score [18] | composite z-score [19] | z-score [20]
CC(C)C[C@@H]1NC(=O)[C@@H]2C[C@H](C(=O)NCCCCCCN)[C@H](c3cccc(OCCO)c3)N2C1=O | 0.586 | 0.799 (inactive) | 0.16 | -0.0859 | 0.659 | 2.22 | 0.636 | 1.31 | 0.668 | 1.03 | 2.25 | 1.11 | 0.344 | 0.662 | 1.32 | 0.548 | -0.645 | 1.51 | 1.1 | 0.459 (inactive)
O=C1[C@H]2C=C(I)[C@H](C[C@@H]2OCCOCCO)[C@@]12CO2 | -0.35 | -0.175 (inactive) | -0.0299 | -0.173 | -0.0167 | -0.477 | 0.072 | 0.807 | 0.466 | 0.2 | -0.0655 | 0.747 | 0.0017 | 0.0216 | 0.697 | 0.952 | -0.43 | 0.858 | -0.12 | 0.818 (inactive)
COCCCNC(=O)[C@@H]1c2ccccc2C(=O)N(C(C)C)[C@H]1c1ccc(CO)cc1 | 0.0913 | 0.0178 (inactive) | 0.0577 | -0.125 | 0.25 | -0.756 | -0.366 | 0.0457 | -0.0306 | 0.856 | -0.255 | -0.264 | 0.37 | -0.335 | 0.681 | 0.105 | 0.448 | -0.109 | -0.199 | -0.604 (inactive)
C[N+](C)(C)CCCCCCNC(=O)[C@@H]1C[C@@H]2C(=O)N3CCC[C@H]3C(=O)N2[C@@H]1c1ccc(O)cc1 | -0.245 | 0.05 (inactive) | 0.0591 | -0.118 | 0.684 | 1.47 | 0.326 | 0.904 | 1.41 | 0.818 | 1.36 | 0.451 | 0.0225 | -0.472 | 1.4 | 1.42 | -1.19 | 1.3 | 0.6 | 0.824 (inactive)
COC(=O)[C@@]1(Cc2ccccc2)[C@H]2c3cc(C(=O)N(C)C)n(Cc4ccc(C)o4)c3C[C@H]2CN1C(=O)c1ccccc1 | 0.874 | 0.173 (inactive) | 1.25 | 0.618 | 0.753 | 1.93 | 0.673 | 1.12 | -1.06 | 0.354 | 2.6 | 1.21 | 1.73 | 0.705 | 0.764 | 0.188 | -0.0901 | -0.566 | 1.26 | 0.429 (inactive)
CCCCC(CC)C(O)C1C=CC2C(=O)N(c3ccccc3)C(=O)C2N1Nc1ccc(C#N)cc1 (stereo not given) | 1.02 | 0.369 (inactive) | 0.64 | 0.353 | 0.595 | 2.21 | 0.664 | 1.13 | 0.0027 | 1.2 | 1.34 | 1.21 | 0.702 | 0.922 | 1.07 | 0.208 | -0.213 | 0.131 | 1.12 | -1.92 (inactive)
COc1ccc([Si](C)(C)[C@H]2[C@H](CC(=O)N(CCO)Cc3ccccc3)O[C@@]3(C(=O)N(C)c4c(Br)cc(C)cc43)[C@@H]2C)cc1 | 0.509 | -0.324 (inactive) | -0.0072 | -0.179 | 0.731 | 1.07 | 0.0123 | 0.995 | 1.27 | 0.652 | 1.19 | 1.03 | -0.0842 | -0.009 | 1.51 | 1.84 | -0.774 | 1.57 | 0.61 | -0.342 (inactive)
CCCCC[C@H]1OC[C@@]23C=C(Br)[C@@H](CC12)[C@@]1(CO1)C3=O (stereo not given in full) | -0.677 | 0.39 (inactive) | -0.126 | -0.0907 | -0.174 | -0.0346 | -0.144 | 0.491 | -0.194 | -0.308 | 2.98 | -0.327 | 0.215 | -0.411 | 0.0488 | -0.165 | 0.617 | 0.505 | -0.407 | -0.0658 (inactive)
CS(=O)(=O)CCOC(=O)C1=CC(c2ccc(CO)cc2)=CC(C2CC2)N(Cc2sc3ccccc3c2Cl)C=C1C(=O)OCCS(C)(=O)=O (stereo not given) | 0.52 | 0.42 (inactive) | 0.029 | -0.0839 | 0.815 | 0.737 | 0.55 | 1.03 | 0.802 | 1.11 | 1.27 | 0.795 | 0.716 | 0.88 | 1.28 | 0.881 | 2.04 | 0.851 | 0.861 | -1.86 (inactive)
CN1C2C=C(CCCO)C(C3C(=O)N(C(N)=O)C(=O)C32)C1C1CC1 (stereo not given) | -0.0873 | -1.14 (inactive) | -0.272 | -0.14 | 0.234 | 0.043 | -0.182 | 0.0346 | -0.0334 | 0.31 | 0.352 | 0.186 | -0.158 | 0.481 | -0.0169 | -0.148 | 0.771 | 0.145 | -0.123 | -0.938 (inactive)
COc1cc2c(cc1O)C(c1cccs1)N(Cc1cc3c(cc1Br)OCO3)CC2 (stereo not given) | 0.794 | 0.715 (inactive) | 0.0438 | -0.0397 | 0.723 | 2.92 | 1.03 | 1.04 | 0.417 | 1.12 | 1.83 | 1.28 | 0.822 | 0.976 | 1.08 | 0.75 | -1.56 | 0.556 | 0.544 | -0.657 (inactive)
